Source: PubChem
Pf growth 48h: inhibits P. falciparum growth in the first generation, 48 h; 310,000 compounds, 5.9% hits; Potency, µM (highest dose often 28.7 µM), inactives show at the highest dose activity change, negative = inhibition, usual class: inhibitors; P. falciparum luciferase growth in erythrocytes, 48 h; note: potency is the fitted concentration of half-maximal effect; % is set by controls: 0 for no effect and ±100 for the full control effect
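Luminescence readout; reporter = integrated firefly luciferase in P. falciparum. RBC culture at 2% hematocrit, 0.1% parasitemia final, 37 C/5% CO2; decreased signal taken as growth inhibition.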
Pf growth 96h: P. falciparum growth inhibition at 96 hour, primary screen for plastid delayed-death inhibitors; 320,000 compounds, 6.9% hits; P. falciparum luciferase reporter growth, 96 h; Potency, µM (series often up to 28.7 µM), inactives show at the highest dose activity change, negative = inhibition, actives largely listed as inhibitors; note: potency is the fitted concentration of half-maximal effect; % is set by controls: 0 for no effect and ±100 for the full control effect
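Cell-based qHTS: luciferase-tagged P. falciparum in erythrocytes (2% hematocrit, 0.05% parasitemia final) incubated with compounds for 96 hours, 37 C, 5% CO2; luciferase detection reagent then added and luminescence measured.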
HCMV antiviral: blocks human cytomegalovirus replication. HFF cells, HCMV-luciferase reporter, 72 h; hits give low values. activity change, negative = inhibition, % at 57.5 µM. 410,000 compounds, 4.5% hits. AID 1259415; in the data active = activity change below about -60%; inconclusive = no clear call, values can overlap the other calls; inactive = above about -39%; note: % is set by controls: 0 for no effect and ±100 for the full control effect
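Inhibition of viral replication was scored as loss of reporter luminescence in HFFs infected with HCMV-luciferase (MOI 1 PFU/cell) for 72 h; compounds tested at 2 doses, normalized to buffer and Salinomycin controls.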
Shiga inhibitor: blocks Shiga toxin action in Vero cells | inhibition, % at 38.7 µM | AID 2315 | 290,000 compounds, 9.2% hits | Vero cells, Shiga toxin protein synthesis inhibition reporter; in the data active = inhibition mostly above about 28%, no sharp cut-off; inactive = mostly below about 43%; note: 0% is about no effect
Cycloheximide cs: affects cycloheximide protein synthesis inhibition readout, counter-screen; cell reporter, cycloheximide protein synthesis inhibition counterscreen; max response, %; 300,000 compounds, 12% hits; AID 2314; in the data active = max response mostly above about 13%, no sharp cut-off; inactive = mostly below about 14%; note: read at 38.3 µM for the half of the compounds with a filed dose; 0% is about no effect
* = called active by the depositor; ? = inconclusive; · = no result given; [ ] = another dose, or the depositor's remark. An excerpt weighted towards active compounds, which were near 20% of everything screened. Unless noted, calls come from the whole dose curve; as a rule, active = well fitted inhibition curve with a large enough effect; inconclusive = small, poorly fitted or top-dose-only effect, or another doubt; inactive = no such curve, though single readings can be large or run the other way.

SMILES | Pf growth 48h | Pf growth 96h | HCMV antiviral | Shiga inhibitor | Cycloheximide cs
COc1cccc(CNc2cc(C)ccn2)c1O | -22% | ? | 18 | 51* | 39*
C/C(=N\Nc1nc2ccccc2[nH]1)c1ccc(Cl)s1 | 0.93µM* | ? | 42 | 54* | 23*
Cc1ccc(NC(=O)Nc2ccnc(-c3cccnc3)n2)cc1 | 33%[1.15 µM] | ? | -87* | 5 | 9
Cc1cccc(NC(=S)NCc2ccc3c(c2)OCO3)c1 | 3% | -14% | -35 | -15 | -2
CCOC(=O)C1=C(C)N=c2s/c(=C\c3cccc(OCC(=O)O)c3)c(=O)n2C1c1ccccc1 (stereo not drawn) | 12µM* | 0.93µM* | -19 | -2 | -1
COc1ccc(C)cc1NC(=O)NCc1cccn1Cc1ccccc1 | · | · | -16 | · | ·
O=C(O)C1C2C=CC(C2)C1C(=O)NCCc1ccccc1 (stereo not drawn) | 38% | 77% | -14 | 30* | 12
CC(=O)Nc1ccccc1-c1nc2ccccc2n(C(C)C(=O)Nc2cccc(C)c2C)c1=O (stereo not drawn) | · | · | 9 | · | ·
Cc1c(O)ccc(/C=N/Nc2nc(-c3cccnc3)nc3ccccc23)c1O | ? | 10µM* | -75* | 49* | 59*
O=C(O)c1ccc(Nc2nc3ccccc3n3cnnc23)cc1 | · | · | 11 | · | ·
Cc1ccc(N2CCN(S(=O)(=O)N3CCCCC3)CC2)cc1Cl | -13% | 3% | 28 | -8 | -2
C(=N\Nc1ncnc2ccccc12)/c1ccccc1 | 335% | 133% | 62 | 71* | 24*
Oc1ccc(C[C@@H]2CNC(=S)N2CCc2cc(C(F)(F)F)cc(C(F)(F)F)c2)cc1 | -3% | -9% | 0 | -4 | -4
Cc1[nH]c2ccccc2c1C(=O)C(=O)Nc1ccc2c(c1)OCO2 | 0% | ? | -3 | 47* | 28*
CCCn1ncc(CN2CCCC(C(=O)c3cccc(OC(C)C)c3)C2)c1C (stereo not drawn) | 13µM* | 12µM* | -28 | -11 | -2
CCCCn1nc2cc(C(=O)NC3CCc4ccccc43)ccc2c1OCC (stereo not drawn) | ? | 8.3µM* | -17 | 11 | -1
COc1ccc(-c2nc(C)c(C(C)=O)n2O)cc1 | 10% | 4.7µM* | 94 | 1 | 15
COC(=O)c1c(-c2cccs2)csc1NC(=O)c1ccc(C(C)C)cc1 | · | · | 62 | · | ·
COc1ccc(-n2c(C)c(C(C)=O)c(C(C)=O)c2C)cc1OC | -22% | 4% | 3 | -15 | 1
O=C(CSc1nnc(-c2ccco2)n1Cc1ccccc1)c1ccc(F)cc1 | ? | 72% | 2 | 60* | 36*
COc1ccc2cc(-c3ccn[nH]3)ccc2c1 | 9%[0.00184 µM] | 369% | · | 80* | 32*
CCCCOC(=O)n1c(SCC(=O)N(CC)CC)nc2ccccc21 | -22% | 2.6µM* | 2 | -7 | 0
COC(=O)CC1C(=O)NCCN1Cc1cn(-c2ccc(C)cc2)nc1-c1cccc(C)c1 (stereo not drawn) | ? | 10µM* | 31 | 46* | 20*
O=C(C1=C[C@H](c2ccc(C(F)(F)F)cc2)C[C@H](OCc2ccc(CO)cc2)O1)N1CCCCCCC1 | ? | 9.3µM* | · | -2 | 2
CCC1(c2ccc(F)cc2)NC(=O)N(CC(=O)N2CCN(C(=O)c3ccco3)CC2)C1=O (stereo not drawn) | · | · | -13 | · | ·
SMILES | Pf growth 48h | Pf growth 96h | HCMV antiviral | Shiga inhibitor | Cycloheximide cs
O=C1C(C=NCc2ccncc2)=C(O)c2ccccc21 | 10% | · | -10 | 102 | 49*
O=C(Nc1ccccc1)N1CCN(CCc2ccccc2)CC1 | -25% | 0% | ? | -3 | -1
O=S(=O)(c1cccc(F)c1)N1CCc2sccc2C1c1ccc(OC(F)(F)F)cc1 (stereo not drawn) | 13µM* | ? | -26 | 3 | 1
CC(C)c1nn2c(=O)cc(COC(=O)C3CCCCC3)nc2s1 | · | · | -6 | · | ·
CC(=O)Nc1ccc(NS(=O)(=O)c2cc(-c3cnc(C4CC4)o3)ccc2C)cc1 | ? | -2% | 14 | -1 | -2
COc1cc(C2C3=C(CC(C)(C)CC3=O)N(C)C3=C2C(=O)CC(C)(C)C3)ccc1O | 11% | 0% | -9 | -8 | -1
CCOC(=O)C1=C(C)N=c2s/c(=C/c3ccco3)c(=O)n2C1c1cccc(OC)c1 (stereo not drawn) | ? | -9% | · | 33 | 21*
Cc1cc(C)c(S(=O)(=O)NCC2CCC(C(=O)NCc3ccccn3)CC2)c(C)c1 (stereo not drawn) | ? | 5% | 20 | -11 | -3
Cc1cc(C)cc(N(CC(=O)NCc2ccc3c(c2)OCO3)C(=O)CCC(=O)Nc2ccccn2)c1 | 1.3µM* | ? | 2 | 14 | -3
Cc1ccc2[nH]c(C)c(CCNC(=O)c3c(N)no[n+]3[O-])c2c1 | 18% | 26% | -7 | -6 | 1
COc1cc(NC(=O)NCCc2c(C)nn(C)c2C)cc(OC)c1OC | · | · | 9 | · | ·
Cc1occc1C(=O)N1CCC2(CCCN(Cc3ccc(F)c(F)c3)C2)C1 (stereo not drawn) | ? | -14% | ? | 0 | 20
Cc1c(NC(=O)c2ccc(C(C)(C)C)cc2)cccc1[N+](=O)[O-] | 93% | 24% | 61 | 23 | 27*
CCCCCc1ccc(-c2ccc(/C=C/C(N)=O)cc2)nc1 | 58% | -10% | -23 | 67* | 56*
O=S(=O)(c1ccc2c(c1)OCCO2)N1CCN(c2nc3ccccc3s2)CC1 | -10% | 0% | ? | -3 | -4
O=C(N=C1SC2CS(=O)(=O)CC2N1c1ccc(Br)cc1)C1CCCO1 (stereo not drawn) | -5% | -23% | 36 | -3 | 1
COc1ccc(-c2csc(N(CC3CCCO3)C(=O)c3ccccc3)n2)cc1 (stereo not drawn) | ? | 20% | -21 | -5 | 13
CCO[C@@H]1OC(C(=O)N2CCN(Cc3ccccc3)CC2)=C[C@H](c2csc3ccccc23)[C@H]1CCCO | ? | 6.6µM* | 11 | -19 | -3
COc1ccc(NC(=O)NC2(C(=O)N3CCOCC3)CCCCC2)cc1 | 29% | 45% | -4 | 14 | 22*
COc1cccc(CN(C(=O)c2oc3ccc(Br)cc3c2C)C2CCS(=O)(=O)C2)c1 (stereo not drawn) | · | · | -8 | · | ·
C=CCNC(=S)N1CCC(Cc2ccccc2)CC1 | ? | 12µM* | 13 | -10 | -2
O=C(Nc1cccc(NC(=O)C2CCCO2)c1)C1CCCO1 (stereo not drawn) | 42% | 2% | -28 | -4 | -4
Cc1sc2nc(CN3CCCCC3)nc(Nc3ccc4c(c3)OCCO4)c2c1C | 9.3µM* | ? | -62* | 5 | 1
COc1ccc(C(C(=O)NC2CCCCC2)N(C(=O)c2sc(C)nc2C)c2ccccc2C)cc1 (stereo not drawn) | ? | ? | -2 | 11 | 2
CCCCOc1ccccc1N1CCN(CCCN2C(=O)C3CCCN3C2=O)CC1 (stereo not drawn) | -19% | ? | 45 | -4 | -3
CNCC(O)COc1ccccc1 (stereo not drawn) | · | · | 32 | -10 | -3
COc1ccc(OCc2ccc(C(=O)O)cc2)cc1 | 119% | 65%[5.75 µM] | 118 | 60 | 18*
Cc1c(NC(=O)OCCNC(=O)Nc2ccccc2)sc(=S)n1C | 12% | 4.7µM* | -27 | -13 | -4
